Rows were chosen to be rich in hits. Some 19% of all compounds tested hit in one or more screens of this group.
TDP1 cell CPT = DT40-hTDP1 cell growth loss with CPT | chicken DT40 Tdp1-/-;hTDP1 cells + 20 nM CPT, ATP luminescence, 48 h | Potency, µM (highest dose often 46.2 µM), for inactives: top-dose activity change, negative = growth inhibition, usual class: inhibitors | hit rate 12% among 420,000; further: nearly all actives have a fitted effect of over 55% in size
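Cell growth measured by CellTiter-Glo luminescence after a minimum 48 h, 37 C compound exposure with 20 nM CPT in Tdp1-knockout DT40 cells stably expressing hTDP1, seeded 400/well; qHTS titration format.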
KB-V1 cytotox = KB-V1 MDR subline cytotoxicity; KB-V1 MDR cells viability, CellTiter-Glo, 72 h; Potency, µM (top dose mostly 46.1 µM), actives largely listed as cytotoxic; hit rate 3.4% among 400,000; AID 1347076; further: nearly all actives have a fitted effect of over 60% in size
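Cells of the MDR subline KB-V1 are plated, dosed with compound at multiple concentrations, and incubated 72 h at 37 degrees C; CellTiter-Glo is then added and luminescence read after 10 min.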
HT1080 IDH1KD tx = HT-1080 IDH1 knockdown cell toxicity (counter line); AID 686971; hit rate 2% among 360,000; HT-1080 IDH1 knockdown viability, ATP luminescence, 48 h; Potency, µM (doses to about 46.1 µM), for the others: at the highest dose activity, negative = toxicity, actives largely listed as cytotoxic;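 further: 0% = DMSO wells and -100% = cell-free medium wells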
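IDH1KD HT-1080 cells, 750/well, RPMI + 5% FBS; compound pinned after 2 h settling; 48 h, 37 °C; CellTiter-Glo luminescence; % activity normalised to DMSO and no-cell wells; curves fitted, classed by r2 and efficacy.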
TDP1 cell noCPT = qHTS for Inhibitors of human tyrosyl-DNA phosphodiesterase 1 (TDP1): qHTS in cells in absence of CPT | DT40 Tdp1-/- hTDP1 cells, no CPT, ATP luminescence, 48 h | Potency, µM (series often up to 46.2 µM), inactives show at the top dose activity change, negative = growth inhibition, hits mostly inhibitors | hit rate 15% among 420,000 | AID 686978, 2013; further: nearly all actives have a fitted effect of over 55% in size
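Growth kinetics read by CellTiter-Glo luminescence after ≥48 hr at 37 °C. Cells: DT40 Tdp1-/- stably carrying human TDP1, 400 per well, compound exposure in the absence of CPT (DMSO vehicle).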
HT1080NT lethal = kills 2HG-producing HT-1080-NT fibrosarcoma cells | HT-1080-NT fibrosarcoma viability, CellTiter-Glo ATP luminescence, 48 h | Potency, µM (titrated, usually from 46.1 µM), without a hit: at the top dose activity, negative = less viability, hits mostly cytotoxic | AID 686970 | hit rate 1.6% among 360,000;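 further: NT is the 2HG producing partner of a matched IDH1 knockdown line; 0% = DMSO-treated cells and -100% = media-only wells without cells; nearly all actives have a fitted effect of over 55% in size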
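HT-1080-NT; 750 cells/well; 5% FBS RPMI; 48 h compound, 37 degrees C; CellTiter-Glo luminescence; curve fitting and curve-class assignment.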
KB-3-1 tox = kills parental KB-3-1 adenocarcinoma cells; AID 1347075; KB-3-1 viability, CellTiter-Glo ATP luminescence, 72 h; Potency, µM (series often up to 46.1 µM), hits mostly cytotoxic; hit rate 1.4% among 400,000; further: nearly all actives have a fitted effect of over 60% in size
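KB-3-1 parental drug-naive adenocarcinoma cells in DMEM/10% FBS, incubated 72 h at 37 C with pin-transferred compounds across a concentration series. Viability by CellTiter-Glo luminescence; concentration-response curves fitted after normalization.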
* = called active by the depositor; i = inactive; ? = inconclusive; / = no result shown; ! = not active in a repeat. The call rests on the fitted dose curve; in most records, active means well fitted curve in the direction sought with a large enough effect; inconclusive means small, poorly fitted or top-dose-only effect, or another doubt; inactive means no such curve, though single readings can be large; an effect the other way counts as inactive or inconclusive. Unless noted, on the % scale 0 is the no-effect control and ±100 the full control effect; potency means the concentration at half of the fitted maximal effect.

SMILES	TDP1 cell CPT	KB-V1 cytotox	HT1080 IDH1KD tx	TDP1 cell noCPT	HT1080NT lethal	KB-3-1 tox
COc1cc(NC(=O)Nc2cccc([N+](=O)[O-])c2)cc(OC)c1	?	?	?	?	-26.1%	i
Cc1nc2ccc(CN(C)c3ccc(C(=O)N[C@@H](CCC(=O)O)C(=O)O)s3)cc2c(=O)[nH]1	0.0084µM*	/	/	0.0042µM*	/	/
N#C/C(=C/c1ccccc1OCc1ccc(F)cc1)c1ccc(C(=O)O)cc1	-9.1%	?	-1.1%	10.6%	-0.1%	i
CC(N)c1csc(NC(=O)Nc2cccc(C(F)(F)F)c2)n1 (stereo not drawn)	?	i	23.1µM*	?	18.4µM*	i
COc1ccc(CCc2nnc(CCC(=O)NCC3CCCO3)o2)cc1 (stereo not drawn)	15.3%	i	12.7%	-6.9%	-1.3%	i
O=S(=O)(N/N=C/c1ccccc1OCc1ccc(Cl)cc1)c1ccccc1	?	16.4µM*	-12.1%	?	?	?
Cc1cc(C(=O)N2CCN(c3ccc([N+](=O)[O-])cc3)CC2)n[nH]1	3.26µM*	i	0.0%	2.59µM*	7.4%	i
Cc1oc(-c2ccccc2)nc1CS(=O)CC(=O)NC1CCCC1 (stereo not drawn)	0.7%	i	1.9%	-15.0%	-15.6%	i
COc1ccc(N2CCN(C(=O)c3cc(-c4cc(OC)ccc4OC)nc4ccccc34)CC2)cc1	23.1µM*	?	-19.3%	23.1µM*	-8.0%	?
CCCCNC(=O)C1(C)CCCCN1C(=O)c1oc2ccccc2c1C (stereo not drawn)	14.6µM*	i	-5.9%	10.3µM*	7.5%	i
COc1ccccc1C1/C(=C(/O)c2ccccc2)C(=O)C(=O)N1CC(C)O (stereo not drawn)	3.9%	i	15.7%	2.1%	11.3%	i
COCCOC(=O)c1[nH]c2c(c1C)C(=O)CC(c1ccccc1)C2 (stereo not drawn)	0.651µM*	0.731µM*	1.3µM*	0.92µM*	1.64µM*	0.92µM*
Cc1ccc(NS(=O)(=O)c2ccc(C3CCCCC3)cc2)cc1	?	20.6µM*	-24.7%	?	-23.6%	?
CCC(NC(=O)CCc1nnc(-c2cc(C)on2)o1)C12CC3CC(CC(C3)C1)C2 (stereo not drawn)	20.6µM*	/	-4.7%	16.4µM*	-1.0%	/
CCC(C)c1ccccc1N1CC(C(=O)NCCc2ccc(OC)c(OC)c2)CC1=O (stereo not drawn)	0.8%	i	-3.2%	?	-2.1%	i
COc1ccc(-c2cc(NC(C)=O)c3ncc(-c4ccccc4)n3c2)c(OC)c1	?	?	?	-83.3%	-27.0%	?
Cc1ccc(S(=O)(=O)N2CCOCC2)cc1C(=O)N1c2ccccc2Sc2ccccc21	?	i	-9.9%	23.1µM*	-2.9%	i
CN(C)c1ccc(C(CN)c2c[nH]c3ccccc23)cc1 (stereo not drawn)	18.4µM*	i	-9.8%	20.6µM*	-23.0%	i
CSCC[C@H](N)C(=O)N1CCC(C(=O)N[C@H](C)C(=O)Nc2ccc(C(C)C)cc2)CC1	-27.1%	i	-5.4%	-13.7%	-6.2%	i
Cc1c(-c2ccccn2)c(=O)[nH]n1-c1ccc(F)cc1	3.6%	i	-12.1%	-13.3%	1.2%	i
O=C(NCC1CCCN1S(=O)(=O)c1cccs1)c1ccccc1F (stereo not drawn)	-26.6%	i	7.5%	?	15.7%	i
Cc1ccc(C)c(OCC(=O)NCC(C)C)c1C	-18.0%	i	7.3%	-27.1%	11.7%	i
COc1ccc(NC(=O)C2(C)CCN2CC2CCCCC2)cc1OC (stereo not drawn)	?	i	-0.7%	14.6µM*	-0.1%	i
CC(=O)N1CCCc2cc(S(=O)(=O)N(C)CC(=O)Nc3ccc(C(C)C)cc3)ccc21	18.4µM*	i	/	23.1µM*	/	i
C[N+](C)(C)CC/C=C1/c2ccccc2CSc2ccccc21	?	i	-6.3%	?	-5.9%	i
SMILES	TDP1 cell CPT	KB-V1 cytotox	HT1080 IDH1KD tx	TDP1 cell noCPT	HT1080NT lethal	KB-3-1 tox
CC(=O)N(CCC(Cc1ccccc1)c1ccc2c(c1)OCO2)Cc1ccc(Cl)cc1 (stereo not drawn)	?	?	?	16.4µM*	?	?
CC1CCN(S(=O)(=O)c2cccc(-c3cn4cc(Cl)ccc4n3)c2)CC1	?	i	-0.9%	23.1µM*	1.1%	i
Cc1ccc(NC(=O)CN(C)CC(=O)N(C)Cc2ccccc2)cc1	?	i	7.2%	?	-5.5%	i
CC(C)Cn1c(N)c(C(=O)CSc2ncn[nH]2)c(=O)n(C)c1=O	-28.4%	i	10.4%	?	5.3%	i
C[C@]12c3[nH]c4ccccc4c3CCN1C(=O)C(CC(=O)NCCC1=CCCCC1)C[C@@H]2C(=O)N1CCCCC1 (stereo partly drawn)	-5.2%	i	0.2%	-23.2%	7.2%	i
CCC1CN(C(=O)N2CCC(C(=O)NCc3ccccc3OC)CC2)c2cc(C)ccc2O1 (stereo not drawn)	16.4µM*	i	-13.2%	?	-3.8%	i
COc1ccc(C2c3cc(OC)c(OC)cc3CC(=O)N2c2cccc(C#N)c2)cc1 (stereo not drawn)	?	i	/	?	/	i
O=C(Nc1ccccc1[N+](=O)[O-])c1cccc(N2C(=O)CCC2=O)c1	8.1%	i	-5.2%	1.8%	-6.2%	i
CCn1c(=O)n(CC)c2cc(S(=O)(=O)N3CCC(c4ccccc4)CC3)ccc21	?	23.1µM*	-23.6%	?	?	i
CC1=C(C(=O)N(C)C)CC(CC(=O)NCCCCc2ccccc2)C(=O)N1Cc1ccccc1 (stereo not drawn)	?	?	0.3%	?	-0.9%	i
CCOC(=O)c1c(-c2ccc(C)cc2)csc1NC(=O)c1cc(=O)c2cc(Cl)ccc2o1	2.2%	i	/	4.61µM*	/	i
CCc1cc2c(-c3ccccc3)cc(=O)oc2cc1OCC(=O)NCC1CCC(C(=O)O)CC1 (stereo not drawn)	-6.3%	i	0.0%	-5.4%	4.2%	i
CC(C)CNS(=O)(=O)c1ccc(CCC(=O)N2CCN(Cc3ccccc3)CC2)cc1	-28.6%	i	-1.6%	-29.4%	-6.7%	i
